Several values for one entry are separate records, joined by “and”; a condition that tells them apart may be missing. Identical values can stand only once. Inconclusive results are not listed. The source holds several records for some structures; these can differ, active in one and inactive in another. Activity calls are given as the source filed them. How the source made its calls, unless noted: active means hit-call score of the fitted dose curve at least 0.9, where 1 is the maximum; inactive means score below 0.9.
How the values were obtained:
[1] = BSK_3C_Vis: BioMAP Diversity Plus: 3C Assay for Morphology Visualization (AID 2283025); conditions: primary human endothelial cells (HUVEC);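 further: fitted both ways so gain or loss versus DMSO counts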;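 on AC50: light microscopy image of cell morphology used as background control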
How it was run: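 Human umbilical vein endothelial cell morphology was inspected by light microscopy 24 h after chemical dosing; scored bidirectionally relative to DMSO.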

[2] = read-out: Vascular endothelial growth factor receptor 2 (Homo sapiens) (UniProt P35968); assay: BSK_4H_VEGFRII: BioMAP Diversity Plus: 4H Assay for Vascular endothelial growth factor receptor 2 (VEGFR2) Biomarker Activity (AID 2283031); conditions: primary human endothelial cells (HUVEC); actives raise or lower the signal;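 on AC50: cell-surface VEGFR2 protein level quantified by ELISA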
How it was run: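 HUVEC (human primary), 4H system; 24 h post-dose; VEGFRII by ELISA; bidirectional curve fit vs DMSO baseline; gain or loss of signal scored.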

[3] = read-out: Transforming growth factor beta 1 (TGFb1), TGFB1 (gene 7040); assay: BSK_BE3C_TGFb1: BioMAP Diversity Plus: BE3C Assay for Transforming growth factor beta 1 (TGFb1) Biomarker Activity (AID 2283036); conditions: primary human bronchial epithelial cells; actives raise or lower the signal
How it was run: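 Primary human bronchial epithelial cells dosed with chemical; TGF-b1 measured by ELISA 24 h after dosing. Bidirectional curve fitting against DMSO negative control; SRB total-protein staining in parallel cultures gauged cytotoxicity.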

[4] = read-out: Interleukin-8 (IL8), CXCL8 (gene 3576); assay: BSK_CASM3C_IL8: BioMAP Diversity Plus: CASM3C Assay for Interleukin-8 (IL8) Biomarker Activity (AID 2283042); conditions: primary human coronary artery smooth muscle cells; actives raise or lower the signal;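 further: IL-8 protein level quantified by ELISA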
[5] = read-out: Urokinase-type plasminogen activator receptor (uPAR), PLAUR (gene 5329); assay: BSK_CASM3C_uPAR: BioMAP Diversity Plus: CASM3C Assay for Urokinase-type plasminogen activator receptor (uPAR) Biomarker Activity (AID 2283054); conditions: primary human coronary artery smooth muscle cells; actives raise or lower the signal;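 further: cell-surface uPAR protein level quantified by ELISA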
[6] = read-out: Transforming growth factor beta 1 (TGFb1), TGFB1 (gene 7040); assay: BSK_KF3CT_TGFb1: BioMAP Diversity Plus: KF3CT Assay for Transforming growth factor beta 1 (TGFb1) Biomarker Activity (AID 2283072); conditions: primary human keratinocytes with fibroblasts; actives raise or lower the signal
How it was run: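 Human keratinocyte/foreskin fibroblast co-culture; TGF-b1 measured by ELISA 24 h after dosing, fitted bidirectionally versus DMSO. Cytotoxicity checked in parallel cultures by total protein (SRB staining, 560 nm).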

[7] = BSK_BT_PBMCCytotoxicity: PBMC Cytotoxicity Assessment in the BioMAP Diversity Plus: BT Assay (AID 2284225); conditions: primary human B cells with PBMC;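 further: PBMC viability measured by Alamar Blue dye reduction fluorescence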
How it was run: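 PBMC (75,000/well) pretreated with compound 1 h, then activated with SEB and TSST-1 (20 ng/mL each final), incubated 90 h; Alamar Blue added 6 h, fluorescence read at 546/580 nm. Fitted relative to DMSO.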

[8] = BSK_BT_Bcell_Proliferation: Viability Assessment in the BioMAP Diversity Plus: BT Assay for B cell Proliferation (AID 2284227); conditions: primary human B cells with PBMC
How it was run: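 Human B cell/PBMC co-culture; test chemical added; 72 h; TCA fix (10%), 0.1% SRB stain, A560 for total protein as a proliferation read-out; positive-direction fit vs DMSO baseline.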

[9] = read-out: Interleukin 6 (IL6), IL6 (gene 3569); assay: BSK_BT_xIL6: BioMAP Diversity Plus: BT Assay for Interleukin 6 (IL6) Biomarker Activity (AID 2284228); conditions: primary human B cells with PBMC
How it was run: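 Readout: secreted IL-6 via Luminex xMAP multiplex, 24 h post-dosing. System: primary human B cells co-cultured with PBMC. Signal change scored relative to DMSO vehicle, positive fitting direction.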

[10] = read-out: Collagen III, COL3A1 (gene 1281); assay: BSK_MyoF_CollagenIII: BioMAP Diversity Plus: MyoF Assay for Collagen III Biomarker Activity (AID 2284239); conditions: primary human lung fibroblasts
How it was run: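 Lung fibroblast culture; 24 h compound exposure; collagen III by ELISA; gain-of-signal fit vs DMSO baseline.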

[11] = read-out: Interleukin 2 (IL2), IL2 (gene 3558); assay: BSK_BT_xIL2: BioMAP Diversity Plus: BT Assay for Interleukin 2 (IL2) Biomarker Activity (AID 2284245); conditions: primary human B cells with PBMC
How it was run: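 Human B cell plus PBMC co-culture, 24 h after chemical dosing; secreted IL-2 quantified by Luminex xMAP multiplex, fitted for signal gain against DMSO baseline.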

[12] = read-out: Collagen IV, COL4A1 (gene 1282); assay: BSK_MyoF_CollagenIV: BioMAP Diversity Plus: MyoF Assay for Collagen IV Biomarker Activity (AID 2284247); conditions: primary human lung fibroblasts
How it was run: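 Primary human lung fibroblasts (MyoF system) dosed 24 h; Collagen IV measured by ELISA. Activity fitted in positive direction against DMSO; cytotoxicity tracked by SRB total-protein staining in parallel cultures.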

[13] = read-out: Plasminogen activator inhibitor-1 (PAI1), SERPINE1 (gene 5054); assay: BSK_MyoF_PAI1: BioMAP Diversity Plus: MyoF Assay for Plasminogen activator inhibitor-1 (PAI1) Biomarker Activity (AID 2284256); conditions: primary human lung fibroblasts
How it was run: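 MyoF lung fibroblasts, human primary; compound 24 h; PAI-1 ELISA; positive-direction fit vs DMSO baseline; parallel SRB total-protein staining for cytotoxicity.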

[14] = read-out: Matrix Metallopeptidase 1 (MMP1), MMP1 (gene 4312); assay: BSK_MyoF_MMP1: BioMAP Diversity Plus: MyoF Assay for Matrix Metallopeptidase 1 (MMP1) Biomarker Activity (AID 2284268); conditions: primary human lung fibroblasts
How it was run: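 Cells: human lung fibroblasts. Exposure: 24 h chemical dosing. Detection: ELISA for MMP1. Analysis: upward fitting against DMSO negative control.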

[15] = read-out: TIMP metallopeptidase inhibitor 1 (TIMP1), TIMP1 (gene 7076); assay: BSK_MyoF_TIMP1: BioMAP Diversity Plus: MyoF Assay for TIMP metallopeptidase inhibitor 1 (TIMP1) Biomarker Activity (AID 2284269); conditions: primary human lung fibroblasts
How it was run: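 ELISA read-out of TIMP-1 from primary human lung fibroblast cultures 24 h after compound dosing; gain of signal relative to DMSO vehicle baseline defines activity.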

[16] = target: Retinoic acid receptor alpha (Homo sapiens) (UniProt P10276); assay: ATG_DR5_RAR_CIS: Attagene CIS-FACTORIAL HepG2 Assay for human Retinoic Acid Receptor Alpha (RARE), DR5 submotif (AID 2282934); conditions: HepG2 Attagene cis-factorial RARE DR5 reporter, mRNA; actives raise or lower the signal
How it was run: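 Transient MRTU transfection of HepG2; 24 h compound treatment; TriZol RNA, oligo(dT) RT, PCR, FAM labelling, capillary electrophoresis. Bidirectional fit vs DMSO. Endogenous TF activity at DR5 RARE.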

[17] = target: Peroxisome proliferator-activated receptor gamma (Homo sapiens) (UniProt P37231); assay: OT_PPARg_PPARgSRC1_1440: Odyssey Thera (OT) 24-hour Protein-Complementation Assay for Peroxisome Proliferator-activated Receptor Gamma/ SRC-1 Co-activator (AID 2283388; active means hit-call score of the fitted dose curve at least 0.9, where 1 is the maximum;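 further: nuclear to cytoplasmic ratio of reconstituted Venus YFP fluorescence in fixed imaged cells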)
How it was run: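 Readout: nuclear-to-cytoplasmic 488 nm fluorescence ratio, ≥350 cells per image, 8 images per well, after 24 h compound exposure of HEK293T expressing PPARg/SRC-1 split-YFP fusions. Activity fitted in positive direction against DMSO.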

[18] = ACEA_AR_agonist_AUC_viability: ACEA Biosciences xCELLigence Real-Time Cell Analysis on Androgen Receptor Agonism for Viability (AID 2283775; active means hit-call score of the fitted dose curve at least 0.9, where 1 is the maximum;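 on AC50: viability read 80 hours after compound addition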)
How it was run: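 Real-time impedance tracking of 22Rv1 growth, readings every 5 min for 5 h then hourly; area-under-curve viability endpoint at 80 hours, relative to DMSO. Compounds at eight concentrations, 1:4 steps, top 100 uM, n = 2.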

[19] = ACEA_AR_antagonist_AUC_viability: ACEA Biosciences xCELLigence Real-Time Cell Analysis on Androgen Receptor Antagonism for Viability (AID 2283776; active means hit-call score of the fitted dose curve at least 0.9, where 1 is the maximum;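 further: 22Rv1 human prostate cancer cells growing on impedance electrode plates; hits lower the growth signal relative to DMSO meaning cytotoxicity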)
How it was run: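 Impedance read-out (RT-CES): area under growth curve at 80 h post-dose, loss of signal scored vs DMSO baseline. 22Rv1 cells; 8-pt 1:4 series, top 100 uM final, ≤0.5% DMSO; biological duplicate.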

[20] = target: human Vitamin D Receptor (VDR), VDR (gene 7421) (UniProt P11473); assay: ATG_VDR_TRANS: Attagene TRANS-FACTORIAL HepG2 Assay for human Vitamin D Receptor (VDR) (AID 2283022; active means hit-call score of the fitted dose curve at least 0.9, where 1 is the maximum)
How it was run: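 RT-PCR/capillary electrophoresis read-out of reporter mRNA induction in transiently transfected HepG2; 24 h dosing; chimeric NR-Gal4 (TRANS format); gain-of-signal fit against DMSO baseline.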

Measured: AC50

Sequence of Retinoic acid receptor alpha (Homo sapiens) (P10276 whole entry, looked up): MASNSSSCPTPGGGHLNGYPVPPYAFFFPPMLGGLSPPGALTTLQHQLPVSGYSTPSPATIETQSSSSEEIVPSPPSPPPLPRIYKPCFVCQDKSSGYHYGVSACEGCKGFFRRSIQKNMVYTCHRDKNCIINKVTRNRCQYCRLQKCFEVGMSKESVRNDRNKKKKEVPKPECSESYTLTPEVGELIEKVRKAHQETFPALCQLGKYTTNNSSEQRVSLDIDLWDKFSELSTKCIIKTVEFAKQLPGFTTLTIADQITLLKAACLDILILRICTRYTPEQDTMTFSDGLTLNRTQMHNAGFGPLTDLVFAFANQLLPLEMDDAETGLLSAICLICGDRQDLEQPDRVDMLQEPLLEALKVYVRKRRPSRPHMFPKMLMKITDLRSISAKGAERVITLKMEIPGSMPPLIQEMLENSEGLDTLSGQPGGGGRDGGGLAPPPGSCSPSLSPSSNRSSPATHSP
Sequence of human Vitamin D Receptor (VDR), VDR (gene 7421) (P11473 whole entry, looked up, the tested form may be a part): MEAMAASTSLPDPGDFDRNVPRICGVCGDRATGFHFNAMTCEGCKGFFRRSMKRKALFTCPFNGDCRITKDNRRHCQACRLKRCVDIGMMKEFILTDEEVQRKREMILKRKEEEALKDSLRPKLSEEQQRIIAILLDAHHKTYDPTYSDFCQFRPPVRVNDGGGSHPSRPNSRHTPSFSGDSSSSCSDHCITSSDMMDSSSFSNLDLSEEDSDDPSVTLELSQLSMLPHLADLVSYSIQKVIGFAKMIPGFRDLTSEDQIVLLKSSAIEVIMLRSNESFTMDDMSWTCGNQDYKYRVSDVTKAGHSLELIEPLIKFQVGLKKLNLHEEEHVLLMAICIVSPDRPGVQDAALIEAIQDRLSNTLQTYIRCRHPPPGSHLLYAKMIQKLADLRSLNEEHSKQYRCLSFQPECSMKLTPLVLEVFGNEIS
Sequence of Peroxisome proliferator-activated receptor gamma (Homo sapiens) (P37231 whole entry, looked up, the tested form may be a part): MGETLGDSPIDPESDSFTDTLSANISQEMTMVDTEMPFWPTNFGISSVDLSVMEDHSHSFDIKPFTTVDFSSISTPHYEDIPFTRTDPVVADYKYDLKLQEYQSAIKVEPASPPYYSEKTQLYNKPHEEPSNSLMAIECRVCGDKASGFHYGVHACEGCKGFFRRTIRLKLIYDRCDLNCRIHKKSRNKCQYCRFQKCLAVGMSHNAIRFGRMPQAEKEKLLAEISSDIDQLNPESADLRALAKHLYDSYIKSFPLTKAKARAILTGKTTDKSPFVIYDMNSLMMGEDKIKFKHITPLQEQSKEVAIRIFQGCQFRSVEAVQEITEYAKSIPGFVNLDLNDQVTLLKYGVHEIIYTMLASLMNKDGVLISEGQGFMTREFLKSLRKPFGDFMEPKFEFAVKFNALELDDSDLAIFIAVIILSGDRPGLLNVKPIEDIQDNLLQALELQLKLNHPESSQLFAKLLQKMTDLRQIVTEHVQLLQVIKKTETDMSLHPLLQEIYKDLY

O=C(O)CCCc1ccc(N(CCCl)CCCl)cc1
active: [1] 38.9 µM and 38.6 µM | [3] 20 µM | [4] 20 µM | [5] 30.6 µM and 20 µM | [6] 29.8 µM | [8] 12.7 µM and 13 µM | [9] 14.8 µM and 20 µM | [10] 20 µM | [11] 35.5 µM | [13] 16 nM | [14] 30.6 µM
inactive: [2] | [3] | [6] | [7] | [10] | [11] | [12] | [13] | [14] | [15]

O=C(CCl)c1ccccc1
inactive: [16] | [2] | [3] | [17]
active: [1] 4.12 µM | [4] 11.2 µM | [5] 10.4 µM | [6] 25.7 µM | [18] 78.5 µM | [19] 69.7 µM

CC(C)COP(=O)(OCC(C)C)OCC(C)C
inactive: [1] | [2] | [3] | [4] | [5] | [6] | [7] | [8] | [9] | [10] | [11] | [12] | [13] | [14] | [15]

[CH3][Sn]([CH3])([Cl])[Cl]
inactive: [16] | [20] | [17] | [18] | [19]

N#CCCCl
inactive: [20]

CC(C)(C)C(O)C(Oc1ccc(-c2ccccc2)cc1)n1cncn1 (centres undefined)
active: [1] 37.6 µM | [2] 34.7 µM | [5] 29 µM | [6] 20 µM | [8] 29.8 µM | [10] 30.5 µM | [11] 20 µM | [12] 20 µM | [14] 30 µM | [15] 17.1 µM
inactive: [3] | [4] | [7] | [9] | [13]

CCCOC(=O)c1ccccc1C(=O)OCCC
active: [5] 5.19 µM
inactive: [1] | [2] | [3] | [4] | [6] | [7] | [8] | [9] | [10] | [11] | [12] | [13] | [14] | [15]

O=C=Nc1ccccc1
inactive: [17] | [18] | [19]

CC(C)(C)C(=O)CCl
inactive: [1] | [2] | [3] | [5] | [6] | [8] | [9] | [10] | [11] | [12] | [14] | [15]
active: [7] 12.9 µM | [13] 32900 nM

C=CC(=O)OCC(CC)CCCC (centres undefined)
active: [6] 0.164 µM | [18] 4.45 µM
inactive: [20] | [1] | [2] | [3] | [4] | [5] | [17] | [19] | [7] | [8] | [9] | [10] | [11] | [12] | [13] | [14] | [15]

CN(C)C(=O)C(c1ccccc1)c1ccccc1
inactive: [17] | [18] | [19]

COc1cc(OC)nc(Oc2cccc(Oc3nc(OC)cc(OC)n3)c2C(=O)O)n1
inactive: [17] | [18] | [19]

O=C1C=CC(=O)C=C1
active: [1] 8.8 µM | [6] 29.9 µM and 12.4 µM | [7] 17.3 µM and 27.7 µM | [8] 17.8 µM and 24.2 µM | [9] 11.3 µM and 25.7 µM | [10] 32.2 µM and 20 µM | [11] 26.3 µM and 32 µM | [12] 34.4 µM | [13] 36.9 µM and 26.8 µM | [14] 5.76 µM | [15] 30.3 µM
inactive: [1] | [2] | [3] | [4] | [5] | [12] | [14] | [15]

Nc1ccccc1
inactive: [20] | [17] | [18] | [19]

C=C(Cl)Cl
inactive: [16]

Oc1ccc(Cl)cc1
inactive: [17] | [19]

SCc1ccco1
inactive: [20]

O=P1(NCCCl)OCCCN1CCCl (centres undefined)
inactive: [1] | [2] | [3] | [4] | [5] | [6] | [7] | [8] | [9] | [10] | [11] | [12] | [13] | [14] | [15]

CCC(Br)(CC)C(=O)NC(N)=O
inactive: [16]

CC(C)C(=O)Cl
inactive: [20]

O=P(O)(Oc1ccccc1)Oc1ccccc1
inactive: [20] | [17]

C=CCc1ccc(OC(=O)Cc2ccccc2)c(OC)c1
inactive: [16]

CCc1cccc(C)c1N(C(=O)CCl)[C@@H](C)COC
inactive: [17] | [18] | [19]

CCCCOC(=O)CCC(=O)OCCCC
inactive: [16]

Cc1cc(C)c(C2=C(OC(=O)CC(C)(C)C)C3(CCCC3)OC2=O)c(C)c1
inactive: [17] | [18] | [19]

Cl/C=C\CCl
inactive: [20]

CCCC=NO
inactive: [17] | [18] | [19]

CCOP(=O)(OCC)OCC
inactive: [16] | [17] | [18]

CN(C)CCC#N
inactive: [16] | [20]

C[C@]12CCC(=O)C(O)=C1CC[C@@H]1[C@@H]2CC[C@]2(C)C(=O)CC[C@@H]12
inactive: [20]

ClCC(Cl)Cl
inactive: [20]

COC(=O)c1ccccc1S(=O)(=O)NC(=O)Nc1nc(C)cc(C)n1
inactive: [20]

Cc1ccc(N(SC(F)(Cl)Cl)S(=O)(=O)N(C)C)cc1
inactive: [20]

CCOP(O)OCC
inactive: [16] | [17] | [18]
